Data taken from ChEMBL document CHEMBL3988442, “University of Dundee, Small-Polar-MMV Screening Library” (2021).
About 13,000 (27%) of roughly 48,000 compounds showed an effect of 50% or more. This is one part of the list.

What follows are compounds tested on Wolbachia pipientis (assay: Anti-Wolbachia Cell-Based Screen). Conditions: 5 µM.
Format: functional
Parameters: scale not given: in the data most compounds retested in dose-response had high values

In order of rising “Percent Effect” value:
1. CCc1nc(C)cc(N2CCCC(C(=O)c3ccc(OC)cc3C)C2)n1 (centres undefined)  -51.86%
2. Cc1ncsc1CN1C[C@@H]2CN(S(C)(=O)=O)CCO[C@@H]2C1  -34.03%
3. CCc1ccc(C(=O)NCCCC2(C3OCCO3)CCOCC2)cc1  -33.3%
4. Cc1csc(CN2C[C@@H]3CN(S(C)(=O)=O)CCO[C@@H]3C2)n1  -30.25%
5. CN(Cc1cccnc1)C[C@H]1OC[C@@H]2CCN(C(=O)C3CC3)C[C@@H]21.O=C(O)C(F)(F)F.O=C(O)C(F)(F)F  -29.83%
6. O=C(O)CSc1nnc(-c2cn[nH]c2)n1-c1ccccc1Cl  -15.15%
7. O=C(c1cc(Cl)c2c(c1)OCO2)N1CCN(c2ccccn2)CC1  -15.08%
8. N#Cc1ccccc1CN1C[C@@H]2CC[C@H](C1)N(Cc1cscn1)C2=O  -11.1%
9. Cc1nc(CNCC(O)COc2ccc3c(c2)OCO3)cs1 (centres undefined)  -10.52%
10. Cc1nn(C)c(Cl)c1CNCCOc1ccc2c(c1)OCO2  -10.2%
11. Cc1cc(N2CCC(O)(C(=O)O)CC2)nc2ccccc12  -10.2%
12. Cc1cc(CN2CCC3(CC2)CC(C(=O)O)N(C(=O)C2CC2)C3)oc1C (centres undefined)  -10.16%
13. Cc1ccc([C@H]2CN(C(C)C)C[C@@H]2NS(=O)(=O)N2CCOCC2)o1  -9.511%
14. Cc1nc(C)n(CC2CCCN2Cc2nc(-c3cccs3)no2)n1 (centres undefined)  -9.424%
15. CC(=O)c1ccc(N2CCC3(CCC(=O)N(CCCO)C3)CC2)nc1  -7.997%
16. O=C(c1cc(=O)[nH]c(=O)[nH]1)N1CCCCC1c1nc2cc(F)ccc2[nH]1 (centres undefined)  -7.879%
17. Cc1cccc(NS(=O)(=O)c2cc(C(=O)O)oc2C)c1Cl  -7.287%
18. Cc1cccc(CN2Cc3[nH]nc(COCC4CC4)c3C2)n1.O=C(O)C(F)(F)F  -6.126%
19. CCn1ccnc1CNCC1CCN(CC(O)c2ccccc2)CC1 (centres undefined)  -5.873%
20. CC(C)c1nn(C)c(N(C)C)c1CNCC(O)c1ccccc1F (centres undefined)  -5.015%
21. Cc1cccc(NS(=O)(=O)c2cc(C(=O)O)oc2C)c1  -4.62%
22. Cc1nnc(N2C[C@H](OCc3ccncc3)[C@H]3OCCC[C@H]32)s1.O=C(O)C(F)(F)F.O=C(O)C(F)(F)F  -4.606%
23. O=C(O)c1ccc(S(=O)(=O)Nc2ccccc2CC(F)(F)F)c(F)c1  -4.395%
24. O=C(CO[C@@H]1CC[C@H]2[C@H]1OCCN2Cc1ccccn1)N1CCCC1.O=C(O)C(F)(F)F.O=C(O)C(F)(F)F  -4.207%
25. Cc1oc(C(=O)O)cc1S(=O)(=O)Nc1ccc(Cl)c(F)c1  -4.199%
26. CC(=O)Nn1c(C)cc(CN2CCC(c3ccncc3)CC2)c1C  -4.141%
27. O=C1N(Cc2ccccn2)C[C@H]2CN(S(=O)(=O)c3ccccc3)CCN12  -3.737%
28. COCCC1(C(=O)O)CCN(c2cc(C)c3ccccc3n2)CC1  -3.456%
29. COc1cc(CNCCn2cccn2)c2c(c1)CC(C)O2 (centres undefined)  -3.376%
30. Cc1cccc(CO[C@@H]2CC[C@H]3[C@H]2OCCN3Cc2cc(C)on2)n1.O=C(O)C(F)(F)F.O=C(O)C(F)(F)F  -3.201%
31. COc1c(CNCc2ccc(N(C)C)nc2)c(C(C)C)nn1C  -3.12%
32. Cc1nn(C)c(C)c1C1CCCN1Cc1nc(C2CC2)no1 (centres undefined)  -2.837%
33. Cc1cc(C)n(C2CN(CC(O)c3ccc4c(c3)OCO4)C2)n1 (centres undefined)  -2.648%
34. CCn1cc(N2Cc3nc(N4CCN(C)CC4)ncc3C2=O)cn1  -2.562%
35. CCC(=O)N1CCCN(c2cncc(-n3nc(C)cc3C)n2)CC1  -2.482%
36. COc1c(CNCc2ccc(CN(C)C)cc2)c(C(C)C)nn1C  -2.323%
37. O=C1N(Cc2cccnc2)C[C@H]2CN(S(=O)(=O)c3ccccc3)CCN12  -1.281%
38. COc1ccc(CN2CCO[C@H]3[C@H](Oc4ccccn4)CC[C@@H]32)cc1.O=C(O)C(F)(F)F.O=C(O)C(F)(F)F  -1.108%
39. O=C(NCc1ccccc1)N1CCC(Oc2ncccc2Br)CC1  -0.9975%
40. O=S(=O)(c1cccnc1)N1CCC(OCCCc2ccccc2)C1 (centres undefined)  -0.692%
41. O=C(O)C(F)(F)F.O=C(c1ccncc1)N1CC[C@H]2[C@H]1CCN2S(=O)(=O)C1CC1  -0.5443%
42. CCn1nc(C)cc1C(=O)N1CCOc2cc(C)ccc21  -0.2889%
43. CN(C)C(=O)CNS(=O)(=O)c1cc(Br)ccc1F  0.0286%
44. Cn1ccnc1CN1C[C@H]2CN(S(=O)(=O)c3ccccc3)CCN2C1=O  0.6101%
45. Cc1nc(CNC(=O)CCN2CCN(c3ccccc3)CC2)oc1C  0.8962%
46. Cc1cn2c(CN(C)C(=O)c3cccnc3O)c(C)nc2s1  1.222%
47. COc1ncccc1CNCc1c(C(C)C)nn(C)c1OC  1.463%
48. Cc1cccc(C(=O)N2CCSCC2)c1NC(=O)c1ccsc1  1.507%
49. Cc1csc(CNc2cnn(C(C)C)c2)n1  2.502%
50. COc1ccccc1C(O)CNCc1c(C(C)C)nn(C)c1N(C)C (centres undefined)  2.712%
51. Cc1oc(C(=O)O)cc1S(=O)(=O)Nc1cccc(-c2nccs2)c1  2.887%
52. NC(=O)Nc1cccc(F)c1C(=O)NC1CCCC1  2.904%
53. CC(c1cccnc1)N(C)Cc1csc(-c2ccccn2)n1 (centres undefined)  4.015%
54. O=C(CS(=O)(=O)c1cccc[n+]1[O-])NC1CCCc2ccccc21 (centres undefined)  4.468%
55. Cc1oc(C(=O)O)cc1S(=O)(=O)Nc1cc(Cl)ccc1F  4.903%
56. CC(C)(C)OC(=O)N[C@H]1CCN(c2cncc(Br)c2)C1  4.915%
57. COc1c(CNCC(O)c2cccc(F)c2)c(C(C)C)nn1C (centres undefined)  6.756%
58. CN(CC1CCCN(S(C)(=O)=O)C1)c1cnn(C)c1 (centres undefined)  7.496%
59. COc1c(CNCC(c2cccc(F)c2)N(C)C)c(C(C)C)nn1C (centres undefined)  10%
60. CC(=O)N1CC[C@H]2CC(=O)N(CCc3c[nH]cn3)CC[C@H]2C1  10.36%
61. Cc1nn(C)c(N(C)C)c1CNCc1cccc(Cl)c1  10.47%
62. Fc1ccccc1CN1C[C@@H](OCc2ccncc2)[C@H]2OCCC[C@H]21.O=C(O)C(F)(F)F.O=C(O)C(F)(F)F  11.15%
63. Cc1cnc(N2CCC[C@@H]3CN(S(C)(=O)=O)C[C@@H]32)nc1  11.33%
64. Cn1c(SCc2noc(C(C)(C)C)n2)nnc1C1CCS(=O)(=O)C1 (centres undefined)  11.73%
65. N#Cc1ccccc1CN1CCC2(CC1)CC(c1ccccc1)C(=O)N2 (centres undefined)  15.31%
66. Cc1ccnc2c1NC(=O)CN2C(=O)CCc1cccs1  21.37%
67. COc1c(CNC(c2ccc(F)cc2)C(C)(C)C)c(C)nn1C (centres undefined)  23.53%
68. Cc1cc(N2CCN(C(=O)[C@@H]3C[C@@H]4C=C[C@H]3C4)CC2)nc2ccccc12  54.26%
69. Cc1nn(C)c(C)c1C1CCCN1Cc1nc(-c2cccs2)no1 (centres undefined)  66.61%
70. COc1c(CNCC(O)COc2ccc3c(c2)OCO3)c(C)nn1C (centres undefined)  70.56%
71. Cc1nn(C)c(N(C)C)c1CNCC(O)c1ccccc1F (centres undefined)  78.77%
72. Cc1ccc(CC2COCCN(S(C)(=O)=O)C2)nc1 (centres undefined)  84.13%
73. CCc1nc(C)cc(N2CCN(C(=O)[C@@H]3C[C@@H]4C=C[C@H]3C4)CC2)n1  84.46%
74. COc1c(CNCC(O)c2ccc(C)cc2)c(C(C)C)nn1C (centres undefined)  85.73%
75. Cc1ccc(CC2COCCN(S(=O)(=O)c3ccccc3)C2)nc1 (centres undefined)  86.08%
76. COc1c(CNCC(O)c2ccccc2F)c(C(C)C)nn1C (centres undefined)  91.26%
77. O=S(=O)(c1ccccc1)N1CCOCC(Cc2cccnc2)C1 (centres undefined)  91.68%
78. COc1c(CNCC(O)c2ccccc2)c(C(C)C)nn1C (centres undefined)  92.93%
79. Cc1nn(C)c(C)c1C1CCCN1Cc1nc(-c2ccccn2)no1 (centres undefined)  93.92%
80. C1CCC(c2nn3c(C4CCCO4)nnc3s2)C1 (centres undefined)  94.06%
81. Cc1cccc(CN2CCO[C@@H]3CC(COc4ccccn4)C[C@H]32)n1.O=C(O)C(F)(F)F.O=C(O)C(F)(F)F (some centres undefined)  94.81%
82. Cc1oc(C(=O)O)cc1S(=O)(=O)Nc1cc(Br)ccc1F  94.97%
83. Cc1oc(C(=O)O)cc1S(=O)(=O)Nc1ccccc1F  96.87%
84. Cc1ccc(F)c(NS(=O)(=O)c2cc(C(=O)O)oc2C)c1  98.71%
85. C1CCC(c2nnc3sc(C4CCOC4)nn23)C1 (centres undefined)  100.6%
86. COc1c(CNCC(O)c2cccc(F)c2)c(C)nn1C (centres undefined)  102.4%
87. Cc1oc(C(=O)O)cc1S(=O)(=O)Nc1ccc(Cl)cc1F  103.2%
88. Cc1cccc(CN2CCO[C@H]3[C@@H](OCc4ccncc4)CC[C@@H]32)n1.O=C(O)C(F)(F)F.O=C(O)C(F)(F)F.O=C(O)C(F)(F)F  103.5%
89. Cc1oc(C(=O)O)cc1S(=O)(=O)Nc1cccc(Cl)c1F  105.9%
90. C1CCC(c2nnc3sc(C4CCCO4)nn23)C1 (centres undefined)  107.8%
91. Cc1oc(C(=O)O)cc1S(=O)(=O)Nc1cc(F)ccc1F  110.8%
92. Cc1ccc(CC2CCCN(S(C)(=O)=O)C2)nc1 (centres undefined)  114.6%
93. COc1ccc(CN2CCO[C@H]3[C@H](OCc4ccncc4)CC[C@@H]32)cc1.O=C(O)C(F)(F)F.O=C(O)C(F)(F)F  132.4%
94. Fc1ccc(CN2CCO[C@H]3[C@H](OCc4ccncc4)CC[C@@H]32)cc1.O=C(O)C(F)(F)F.O=C(O)C(F)(F)F  140.9%
